Values joined by “and” are separate entries in the source; they are usually repeats but may differ in a detail not shown here. Equal values may be shown once. Read-outs that look alike come from different tables or passages of the source.

In assay [1] the test system is MYLK4. The conditions noted are these: concentration: 1 μM, replicates: in singlicate, n = 1.
The subject of assay [2] is MYLK. The note with it: concentration: 1 μM, replicates: in singlicate, n = 1.
Assay [3] has as its system MYO3A. The note with it: concentration: 1 μM, replicates: in singlicate, n = 1.
In assay [4] the test system is MYO3B. The conditions noted are these: concentration: 1 μM, replicates: in singlicate; n = 1.
Assay [5] concerns T1, NDR1.
T1 construct: gene STK38
The note with it: concentration: 1 μM, replicates: in singlicate, n = 1.

For assay [6], the system named is NDR2. The conditions noted are these: concentration: 1 μM, replicates: in singlicate, n = 1.
In assay [7] the test system is NEK10. The note with it: concentration: 1 μM, replicates: in singlicate; n = 1.
Assay [8] concerns NEK11. The conditions noted are these: concentration: 1 μM, replicates: in singlicate, n = 1.
Assay [9] concerns NEK1. The note with it: concentration: 1 μM, replicates: in singlicate; n = 1.
Assay [10] concerns NEK2. The conditions noted are these: concentration: 1 μM, replicates: in singlicate, n = 1.
Assay [11] deals with NEK3. The conditions noted are these: concentration: 1 μM, replicates: in singlicate, n = 1.
Assay [12] has as its system NEK4. The note with it: concentration: 1 μM, replicates: in singlicate, n = 1.
Assay [13] relates to NEK5. The conditions noted are these: concentration: 1 μM, replicates: in singlicate, n = 1.
Assay [14] relates to NEK6. The conditions noted are these: concentration: 1 μM, replicates: in singlicate, n = 1.
Assay [15] concerns NEK7. The conditions noted are these: concentration: 1 μM, replicates: in singlicate; n = 1.
For assay [16], the system named is NEK9. The note with it: concentration: 1 μM, replicates: in singlicate, n = 1.
In assay [17] the test system is T2, NIK.
T2 construct: gene MAP3K14
The note with it: concentration: 1 μM, replicates: in singlicate, n = 1.

Assay [18] deals with T3, NIM1.
T3 construct: gene MGC42105
The conditions noted are these: concentration: 1 μM, replicates: in singlicate; n = 1.

In assay [19] the test system is NLK. The conditions noted are these: concentration: 1 μM, replicates: in singlicate, n = 1.
Assay [20] concerns T4, OSR1.
T4 construct: gene OXSR1
The conditions noted are these: concentration: 1 μM, replicates: in singlicate, n = 1.
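Also: KINOMEscan kinase panel screen.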

`Cc1ccc(C)c(NC(=O)NCCNc2ccnc(Nc3ccc(F)cc3)n2)c1` [GSK1379878]: the “%Inh” value in assay [1] was found to be 0%; in [2], 8%; in assay [3] it was 0%; in [4], 0%; in [5], 0%; in assay [6], 16%. Further, the “%Inh” value in assay [7] turned out to be 11%; in assay [8] it was 17%; in assay [9], 0%; in assay [10], 0%; in [11], 0%; in [12], 0%. The “%Inh” value in assay [13] amounted to 3%; in assay [14] it was 0%; in [15] it was 0%; in [16], 9%; in assay [17], 10%; in assay [18], 0%. For the same compound, the “%Inh” value in assay [19] and in assay [20] was 0% in each case.
As to `CCc1nc(-c2cccc(C)c2)c(-c2ccnc(NC(=O)c3ccccc3)c2)s1`, the “%Inh” value in [1] worked out at 0%; in assay [2], 18%; in assay [3] it was 65%; in assay [4], 0%; in assay [5], 0%; in assay [6], 22%. The “%Inh” value in assay [7] is given as 6%; in assay [8], 0%; in [9], 0%; in assay [10], 0%; in assay [11] it was 27%; in [12], 0%. In addition, the “%Inh” value in assay [13] was 2%; in [14] it was 28%; in [15] it was 16%; in [16] it was 13%; in assay [17], 22%; in assay [18] it was 11%. Besides, the “%Inh” value in assay [19] came to 23%; in [20], 10%.
In the case of `C[C@@H]1CCN(C(=O)CO)C[C@@H]1N(C)c1ncnc2[nH]ccc12`, the “%Inh” value in assay [1] is listed as 0%; in [2], 3%; in [3], 0%; in assay [4] it was 0%; in assay [5], 6%; in assay [6], 14%. Also, the “%Inh” value was determined as 48% in [7]; 0% in assay [8]; 0% in assay [9]; 0% in assay [10]; 38% in assay [11]; 0% in [12]. In addition, the “%Inh” value in [13] amounted to 1%; in assay [14], 0%; in [15], 0%; in assay [16], 0%; in assay [17], 0%; in [18], 0%. Moreover, the “%Inh” value in [19] was 100%; in [20], 0%.
For `COc1ccc(Nc2nccc(N3CCC(NC(=O)c4cccc(NC(C)=O)c4)C3)n2)cc1` (centres unmarked) [GSK1379732], the “%Inh” value in [1] was 6%; in assay [2] it was 29%; in assay [3], 37%; in assay [4], 0%; in [5], 15%; in assay [6], 10%. The “%Inh” value is on record as 24% in assay [7]; 48% in [8]; 6% in assay [9]; 6% in [10]; 11% in [11]; 0% in [12]. In addition, the “%Inh” value in assay [13] was determined as 25%; in [14], 0%; in assay [15], 0%; in assay [16], 13%; in assay [17], 28%; in assay [18] it was 47%. For the same compound, the “%Inh” value is 12% in assay [19] and 7% in assay [20].
`N#Cc1ccc(Oc2ccc(Nc3ncnc4cc[nH]c34)cc2Cl)cc1`: the “%Inh” value came out at 13% in assay [1]; 30% in [2]; 18% in [3]; 38% in assay [4]; 33% in assay [5]; 0% in assay [6]. Further, the “%Inh” value in assay [7] is given as 3%; in assay [8], 0%; in assay [9], 0%; in [10], 10%; in assay [11], 26%; in assay [12] it was 0%. The “%Inh” value in assay [13] is recorded as 0%; in [14], 0%; in assay [15], 13%; in [16] it was 2%; in assay [17] it was 0%; in assay [18], 30%. Further, the “%Inh” value in assay [19] amounted to 17%; in assay [20], 4%.
Consider `Cc1ccc(O)cc1Nc1cc(C(F)(F)F)nc2ccc(-c3ccncc3)cc12` [GW630823], for which the “%Inh” value worked out at 0% in assay [1]; 6% in [2]; 6% in [3]; 0% in assay [4]; 0% in assay [5]; 6% in [6]. Moreover, the “%Inh” value in [7] is reported as 0%; in assay [8], 0%; in [9], 0%; in assay [10], 2%; in assay [11] it was 0%; in assay [12], 0%. The “%Inh” value was 6% in assay [13]; 8% in assay [14]; 58% in [15]; 42% in assay [16]; 0% in [17]; 0% in assay [18]. Also, the “%Inh” value is reported as 10% in assay [19] and 0% in assay [20].
`Nc1nc(-c2ccc3c(N)n[nH]c3c2)cc(N2CCCCC2)n1` [GSK2228768]: the “%Inh” value is on record as 0% in assay [1]; 1% in [2]; 0% in [3]; 0% in [4]; 0% in assay [5]; 0% in assay [6]. In addition, the “%Inh” value in [7] is listed as 0%; in [8] it was 0%; in [9], 0%; in [10], 3%; in assay [11] it was 0%; in [12] it was 3%. In addition, the “%Inh” value in assay [13] is given as 4%; in assay [14], 0%; in assay [15] it was 0%; in [16] it was 0%; in assay [17], 0%; in assay [18], 0%. For the same compound, the “%Inh” value in [19] is listed as 0%; in assay [20], 7%.
As for `COc1ccc(-c2nc3n(c2-c2ccncc2)CCC3)cc1` [SKF-104493], the “%Inh” value in assay [1] (1 µM) was 0% and 12%; in [2] (1 µM), 14% and 8%; in assay [3] (1 µM), 7% and 25%; in assay [4], 0%; in assay [5] (1 µM) it was 22% and 13%; in [6] (1 µM), 16% and 10%. Further, the “%Inh” value is 0% in assay [7]; 42% and 13% in [8] (1 µM); 0% in assay [9]; 0% and 4% in [10] (1 µM); 19% and 0% in [11] (1 µM); 19% and 0% in assay [12] (1 µM). Besides, the “%Inh” value was 0% and 16% in assay [13] (1 µM); 5% and 0% in assay [14] (1 µM); 0% in assay [15]; 0% and 23% in assay [16] (1 µM); 0% and 6% in assay [17] (1 µM); 19% in assay [18]. Also, the “%Inh” value is 28% and 64% in assay [19] (1 µM); 2% and 0% in assay [20] (1 µM).
Take `Nc1nccc2scc(-c3ccc4c(c3)CCN4C(=O)Cc3cc(F)ccc3F)c12` [GSK2587663]: the “%Inh” value in assay [1] was found to be 0%; in [2] it was 24%; in assay [3], 0%; in assay [4], 0%; in [5], 0%; in assay [6], 0%. Also, the “%Inh” value in [7] amounted to 12%; in assay [8], 9%; in [9], 0%; in [10], 7%; in assay [11], 0%; in assay [12], 9%. Also, the “%Inh” value in assay [13] is recorded as 6%; in [14], 0%; in assay [15], 0%; in assay [16] it was 4%; in [17], 0%; in assay [18] it was 18%. Besides, the results for the “%Inh” value in [19] and in [20] were 2% and 5%, respectively.
`COc1cc2ncnc(Nc3ccc(OCc4ccccc4Br)c(Cl)c3)c2cc1OC.Cl` [GI261590]: the “%Inh” value is 0% in assay [1]; 10% in [2]; 38% in assay [3]; 0% in assay [4]; 0% in assay [5]; 0% in [6]. In addition, the “%Inh” value was found to be 25% in assay [7]; 0% in [8]; 0% in [9]; 0% in [10]; 12% in [11]; 0% in [12]. For the same compound, the “%Inh” value in assay [13] is 14%; in assay [14], 0%; in assay [15] it was 0%; in assay [16], 0%; in assay [17], 20%; in assay [18], 22%. Further, the entries for the “%Inh” value in assay [19] and in assay [20] were 26% and 0%, respectively.

These data come from PMC5540273 (PLoS ONE, 2017).
